Only some compounds are listed: those with a hit (about 21% of all), similar ones and a draw of the others.
CHX counter: counter-screen hit for Shiga toxin inhibitors, cycloheximide. cell reporter, cycloheximide protein synthesis inhibition counterscreen. max response, %. 300,000 compounds, 12% hits. AID 2314; in the data active = max response mostly above about 13%, no sharp cut-off; inactive = mostly below about 14%; note: read at 38.3 µM for the half of the compounds with a filed dose; 0% is about no effect
Pf growth 96h: P. falciparum growth inhibition at 96 hour, primary screen for plastid delayed-death inhibitors. P. falciparum luciferase reporter growth, 96 h. Potency, µM (top dose mostly 28.7 µM), for inactives: at the top dose activity change, negative = inhibition, actives largely listed as inhibitors. 320,000 compounds, 6.9% hits. AID 504834; note: potency is the fitted concentration of half-maximal effect; % is set by controls: 0 for no effect and ±100 for the full control effect
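Two parasite generations (96 h, 37 C, 5% CO2) of compound exposure in infected erythrocytes (0.05% parasitemia, 2% hematocrit). Luciferase-reporter P. falciparum; decreased luminescence indicates inhibited growth, aimed at apicoplast-acting delayed death.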
Pf growth 48h: P. falciparum growth inhibition at 48 hours (one generation); P. falciparum luciferase growth in erythrocytes, 48 h; Potency, µM (series often up to 28.7 µM), for inactives: top-dose activity change, negative = inhibition, most hits filed as inhibitors; 310,000 compounds, 5.9% hits; AID 504832; note: potency is the fitted concentration of half-maximal effect; % is set by controls: 0 for no effect and ±100 for the full control effect
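Read-out is firefly luciferase luminescence from an integrated reporter in P. falciparum, so falling signal marks reduced parasite growth. Infected erythrocytes were at 2% hematocrit and 0.1% parasitemia (final) in Albumax-supplemented RPMI 1640.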
Shiga inhibitor: inhibitors of Shiga toxin in Vero cells; Vero cells, Shiga toxin protein synthesis inhibition reporter; inhibition, % at 38.7 µM; 290,000 compounds, 9.2% hits; AID 2315; in the data active = inhibition mostly above about 28%, no sharp cut-off; inactive = mostly below about 43%; note: 0% is about no effect
* hit, by the source's call; u = inconclusive; x = no result given. Unless noted, calls come from the whole dose curve; as a rule, active = well fitted inhibition curve with a large enough effect; inconclusive = small, poorly fitted or top-dose-only effect, or another doubt; inactive = no such curve, though single readings can be large or run the other way.

SMILES	CHX counter	Pf growth 96h	Pf growth 48h	Shiga inhibitor
O=C(O)c1ccc2c(c1)-c1nc3ccccc3n1C2=O	-3.1	43.5%	x	-13.6
CN1CCCN(Cc2nc(-c3cccc(C(F)(F)F)c3)no2)CC1	15.8*	11.7µM*	-1.6%	4.7
CCc1nnc(NC(=O)C(CC)c2ccccc2)s1 (configuration not stated)	-1.8	-1.7%	-5.9%	-2.9
O=C(NCc1ccc(-c2nc3ccccc3s2)cc1)c1ccco1	34.1*	-2.0%	u	71.1*
Cc1cc(NC(=O)CSc2ccc(F)cc2)no1	11.1	-13.0%	11.8%	29.7
Cc1cc(C(=O)c2ccccc2)nc2ccccc12	1.3	x	19.1%	-16.1
O=C(Nc1ccc(F)c(S(=O)(=O)N2CCOCC2)c1)C1CCCCC1	x	u	13.1µM*	x
Cc1ccccc1NC(=O)CN(C)S(=O)(=O)c1cccs1	8.7	21.1%	29.7%	-4.0
C=CCC1(CC=C)CCCN1C(=O)CC1C(=O)NCCN1Cc1cccc(OC)c1OC (configuration not stated)	9.0	31.2%	u	-3.7
O=C(NCCN1CCOCC1)c1cc(-c2cccc(Cl)c2)on1	1.1	u	32.5%	37.5
Nc1ccc(Oc2cc(N)cc(Oc3ccccc3)c2)cc1	43.6*	u	62.6%	67.7*
CC(C)CCSc1nc2ccccc2[nH]1	52.3*	290.1%	223.3%	102.5*
Cc1ccc(S(=O)(=O)N2CCC(C(=O)OCC(=O)NC3(C#N)CCCCC3)CC2)cc1C	x	14.3%	u	x
CC1Sc2ccc(S(=O)(=O)CCC(=O)NCc3ccc(Cl)cc3)cc2NC1=O (configuration not stated)	-1.4	u	-3.6%	-1.8
Cc1cc(NCCCN)nc(-c2ccccc2O)n1	25.4*	x	-7.7%	42.9
O=C(C1=C[C@H](C2CC2)C[C@H](OCc2ccc(CO)cc2)O1)N1CCN(Cc2ccc3c(c2)OCO3)CC1	-3.1	u	u	-12.4
CC1CCCN(C(=O)Nc2ccc(Br)cc2Cl)C1 (configuration not stated)	44.7*	49.4%	62.7%	96.2*
CC(=O)Nc1ccc(S(=O)(=O)NCCC(=O)Nc2ccc(C)c(F)c2)cc1	-3.7	u	-0.6%	4.2
Cc1cccc(/N=C2/NC(=O)C(Cc3ccccc3)S2)n1 (configuration not stated)	-2.6	-14.0%	33.1%	32.9
Cc1cc(C)c(C#N)c(N2CCCC(C(N)=O)C2)n1 (configuration not stated)	-1.8	11.7µM*	-15.3%	-18.8
COc1cc2c(cc1OC)C(c1ccccc1)N(C(=O)c1cccc(S(C)(=O)=O)c1)CC2 (configuration not stated)	-4.7	u	-24.2%	-11.5
COc1ccc(N2CCN(c3ccc(C(=O)O)cc3[N+](=O)[O-])CC2)cc1	11.6*	-1.2%	35.4%	31.0
CCC(=O)Nc1ccc(NC(=O)c2cccc3ccccc23)cc1	-4.1	7.9%	1.3%	x
CN(C)CCNC(=O)/C(=C/c1ccc(-c2cccc([N+](=O)[O-])c2)o1)NC(=O)c1ccccc1	-2.5	u	13.1µM*	0.6
CC(C)(C)[C@@H]1C=C(C(=O)N2CCN(Cc3ccccc3)CC2)O[C@H](OCc2ccc(CO)cc2)C1	-0.7	14.7µM*	u	-14.8
SMILES	CHX counter	Pf growth 96h	Pf growth 48h	Shiga inhibitor
O=C(O)CCC(=O)N1CCN(c2nc3ccccc3s2)CC1	-0.9	x	18.3%	-35.9
COCCSc1nnc(NC(=O)c2cc(C(=O)OC)cc([N+](=O)[O-])c2)s1	-2.3	-9.9%	u	-16.8
Cc1cc(C(=O)Nc2ccc(Cl)cc2)on1	22.7*	52.2%	10.0%	58.4*
COc1ccc2nc(C)cc(SCC(=O)NNC(=O)COc3ccccc3)c2c1	-0.3	-30.3%	u	-12.5
CCCC(=O)Nc1c(-c2cccc(C)c2)c(=O)c2ccccc2n1C	-6.1	10.1%	15.4%	-4.7
CCOC(=O)c1c(NC(=S)Nc2ccccc2)sc2c1CC(C)(C)SC2	6.8	-24.2%	-2.9%	9.7
FC(F)(F)c1cc(N2CCN(Cc3ccccc3)CC2)c2ccccc2n1	1.9	9.28µM*	u	8.8
C[C@H](NC(=O)c1nc[nH]c1C(=O)N[C@@H](Cc1ccccc1)C(=O)OC(C)(C)C)c1ccccc1	8.5	u	3.29µM*	-3.1
CCOc1ccc(OCC)c(S(=O)(=O)n2cnc(C)c2)c1	-1.3	34.5%	u	x
Cc1ccc(OC(C)C(=O)Nc2ccc3c(c2)n(C)c(=O)n3C)c(C)c1 (configuration not stated)	0.1	u	-17.2%	1.3
O=C(CN1C(=O)c2ccccc2S1(=O)=O)c1ccccc1	-9.5	x	88.9%	-34.9
COC(=O)c1ccc(C(=O)OC)c(NC(=O)CSCC(=O)O)c1	5.4	-4.9%	21.8%	-3.7
C=CCc1cccc(C=Nc2cccn3cc(-c4ccccc4)nc23)c1O	31.8*	5.6%	92.1%	69.1*
CC(=O)N1/C(=C/c2ccc(N(C)C)cc2)C(=O)c2ccccc21	21.6*	u	-17.8%	21.8
COc1ccccc1NC(=O)NC1(C)CCS(=O)(=O)C1 (configuration not stated)	-1.7	u	22.6%	15.6
Clc1ccc(/C(Cc2nc3ccccc3[nH]2)=N\Nc2ccccc2)cc1	37.1*	u	u	34.3*
O=C(CSc1nnc2ccccn12)Nc1cccc(-c2nc3ccccc3s2)c1	15.5	u	47.8%	39.4*
CS(=O)(=O)c1ccc(Cl)c(NC(=O)COC(=O)COc2ccc3c(c2)CCC3)c1	x	53.3%	-19.7%	x
COc1cccc(N=Cc2nc(-c3ccccc3)oc2OC(C)=O)c1	8.5	146.6%	49.4%	48.0*
CCC1(C(=O)OC)CCc2c(cc(OC)c3ccccc23)C1=O (configuration not stated)	-3.4	u	-14.8%	-2.3
Cc1cc2ncc(-c3ccc(Cl)cc3)c(N)n2n1	43.5*	-38.4%	62.5%	63.6*
COc1ccc(NC(=O)C2CCCN(c3nn4c(=O)cc(C)nc4s3)C2)c(OC)c1 (configuration not stated)	6.2	u	u	-1.0
COc1ccc(C(CC(=O)Nc2ccccn2)N2Cc3ccccc3C2=O)cc1 (configuration not stated)	30.3*	12.1%	10.9%	88.0*
O=C(NCc1ccccc1Cl)C(=O)c1c[nH]c2ccccc12	28.8*	83.1%	-7.1%	70.7*
CSc1ccccc1C(=O)Nc1cc(C)cc(C)c1	3.5	41.3%	41.5%	56.7
SMILES	CHX counter	Pf growth 96h	Pf growth 48h	Shiga inhibitor
O=C(Cn1cncn1)N/N=C/c1cccc(Cl)c1	-1.3	15.2%	5.7%	6.3
Fc1ccc(CNC(=S)NCc2cccc(Cl)c2)cc1	6.4	10.4µM*	u	-15.2
Cc1ccc(O)c(CNc2ccccn2)c1	21.9	33.2%	-3.5%	101.0*
Cc1ccc(-c2nc(NC(=O)c3ccc(S(=O)(=O)N(CCC#N)CCC#N)cc3)sc2-c2ccccc2)cc1	9.1	11.7µM*	-25.1%	-6.4
C/C(=N\NC(=S)NCc1ccccc1)c1ccc(C(C)(C)C)cc1	11.9*	u	9.28µM*	-7.1
COc1ccc(C(c2c(O)ccc3ccccc23)N2CCOCC2)c(OC)c1 (configuration not stated)	34.1	u	82.6%	65.0*
O=C(Nc1cc(Br)ccc1O)c1cc(-c2ccco2)on1	18.8	218.3%	u	59.3*
Cc1ccc2c([N+](=O)[O-])cccc2n1	1.5	31.6%	4.0%	7.3
c1coc(-c2nn3c(-c4ccco4)nnc3s2)c1	10.3*	u	8.1%	11.9
Cc1cc(/C=N/NC(=O)c2ccccn2)c(C)n1-c1cccc([N+](=O)[O-])c1	50.4*	4.65µM*	-6.3%	89.8*
COc1cc(Nc2c3c(nc4ccccc24)CCC3)cc(OC)c1OC	-1.9	4.7%	11.7µM*	-8.1
Cc1ccccc1C(=O)N/N=C/c1ccccn1	52.5*	u	-24.7%	67.7*
CC1(C)Cc2c(sc3c2c(=O)n(Cc2ccccc2)c2nncn32)CO1	-2.6	-24.5%	0.2%	-8.4

Compound activity as filed in PubChem BioAssay.
